Experimental data from the supplement of paper PMC11732987, “Enantioselective OTUD7B fragment discovery through chemoproteomics screening and high-throughput optimisation” (Communications Chemistry, 2025).

How the values were obtained:
Assay in all cases: log2 ratio of Biotin-Ahx-Ub-VS probe labelling (fragment/DMSO); higher = less target engagement (more negative = stronger competition), active = hit call of the paper (q ≤ 0.05, log2 ratio ≤ -1)
Details in all cases: compound concentration: 200 uM; treatment time: 3 h
USP34 = USP34 (UniProt Q70CQ2)
Procedure, shortened: (§1)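 Labelled DUBs were enriched with NeutrAvidin, digested with LysC and trypsin, and run by diaPASEF LC-MS/MS. The labelling used Biotin-Ahx-Ub-VS at 0.5 µM final for 1 h on HEK293T lysate (495 µg per sample) previously treated in triplicate with fragment at 200 µM or vehicle for 3 h. Values are average log2 fragment/vehicle ratios by unpaired t-test on global-median-normalised Spectronaut quantities of proteins with ≥2 unique peptides.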

USP36 = target: T1, USP36 (UniProt Q9P275)
T1 sequence (whole entry): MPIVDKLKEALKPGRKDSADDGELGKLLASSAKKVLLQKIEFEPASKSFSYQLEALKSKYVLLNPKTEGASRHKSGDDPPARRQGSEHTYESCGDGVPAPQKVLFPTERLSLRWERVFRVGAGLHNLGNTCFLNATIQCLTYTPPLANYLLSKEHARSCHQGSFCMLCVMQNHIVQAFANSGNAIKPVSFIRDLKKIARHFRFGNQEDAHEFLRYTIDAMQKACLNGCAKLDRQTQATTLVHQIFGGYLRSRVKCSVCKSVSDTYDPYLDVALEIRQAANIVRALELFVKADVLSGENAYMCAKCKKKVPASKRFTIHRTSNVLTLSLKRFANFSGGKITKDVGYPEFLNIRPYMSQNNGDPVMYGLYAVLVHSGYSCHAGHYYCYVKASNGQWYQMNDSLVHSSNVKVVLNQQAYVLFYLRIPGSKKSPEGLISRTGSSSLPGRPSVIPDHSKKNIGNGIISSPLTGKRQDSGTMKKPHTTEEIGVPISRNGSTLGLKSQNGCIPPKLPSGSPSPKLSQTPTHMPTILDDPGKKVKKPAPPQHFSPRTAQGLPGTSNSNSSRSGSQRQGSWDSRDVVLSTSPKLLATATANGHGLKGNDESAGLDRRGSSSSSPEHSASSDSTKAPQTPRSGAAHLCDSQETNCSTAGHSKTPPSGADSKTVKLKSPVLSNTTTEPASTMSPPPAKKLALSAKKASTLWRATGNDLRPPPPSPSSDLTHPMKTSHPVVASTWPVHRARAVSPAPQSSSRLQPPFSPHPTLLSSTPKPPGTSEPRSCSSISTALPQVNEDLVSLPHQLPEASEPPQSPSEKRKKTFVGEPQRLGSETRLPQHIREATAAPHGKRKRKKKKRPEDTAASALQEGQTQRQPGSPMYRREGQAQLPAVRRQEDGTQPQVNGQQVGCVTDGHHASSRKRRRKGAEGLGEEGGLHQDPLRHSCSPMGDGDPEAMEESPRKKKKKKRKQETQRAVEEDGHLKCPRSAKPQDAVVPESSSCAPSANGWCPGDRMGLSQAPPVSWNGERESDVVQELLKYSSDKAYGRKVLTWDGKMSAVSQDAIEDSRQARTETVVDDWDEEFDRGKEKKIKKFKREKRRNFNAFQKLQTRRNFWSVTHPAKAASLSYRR
Procedure, shortened: as §1

USP38 = target: T2, USP38 (UniProt Q8NB14)
T2 sequence (whole entry): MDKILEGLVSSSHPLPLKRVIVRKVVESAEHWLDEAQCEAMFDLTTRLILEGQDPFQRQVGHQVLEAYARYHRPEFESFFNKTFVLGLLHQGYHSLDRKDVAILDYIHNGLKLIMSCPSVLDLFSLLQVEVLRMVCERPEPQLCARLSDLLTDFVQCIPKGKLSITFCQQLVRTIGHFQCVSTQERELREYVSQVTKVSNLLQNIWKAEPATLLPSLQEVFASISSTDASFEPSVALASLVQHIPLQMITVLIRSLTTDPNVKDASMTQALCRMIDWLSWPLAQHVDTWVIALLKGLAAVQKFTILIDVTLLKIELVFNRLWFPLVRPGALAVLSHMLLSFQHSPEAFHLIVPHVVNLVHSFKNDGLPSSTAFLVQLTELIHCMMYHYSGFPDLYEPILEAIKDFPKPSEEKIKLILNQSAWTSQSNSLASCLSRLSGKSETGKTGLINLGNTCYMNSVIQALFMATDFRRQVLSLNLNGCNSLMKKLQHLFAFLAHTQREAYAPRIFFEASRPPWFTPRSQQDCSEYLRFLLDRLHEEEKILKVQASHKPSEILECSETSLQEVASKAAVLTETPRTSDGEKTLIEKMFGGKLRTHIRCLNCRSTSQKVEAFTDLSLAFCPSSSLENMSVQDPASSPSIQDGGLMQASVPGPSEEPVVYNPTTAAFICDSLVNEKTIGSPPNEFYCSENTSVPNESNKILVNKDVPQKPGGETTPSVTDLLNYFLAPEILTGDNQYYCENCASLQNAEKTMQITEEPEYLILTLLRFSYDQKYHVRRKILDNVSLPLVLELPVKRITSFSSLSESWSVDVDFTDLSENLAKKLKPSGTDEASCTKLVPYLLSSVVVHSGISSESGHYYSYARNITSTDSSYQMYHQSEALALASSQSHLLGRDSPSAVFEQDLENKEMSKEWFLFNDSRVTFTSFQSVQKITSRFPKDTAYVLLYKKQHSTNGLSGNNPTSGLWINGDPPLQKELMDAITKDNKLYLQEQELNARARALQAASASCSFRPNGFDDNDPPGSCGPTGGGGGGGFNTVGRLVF
Procedure, shortened: as §1

USP39 = target: T3, USP39 (UniProt Q53GS9)
T3 sequence (whole entry): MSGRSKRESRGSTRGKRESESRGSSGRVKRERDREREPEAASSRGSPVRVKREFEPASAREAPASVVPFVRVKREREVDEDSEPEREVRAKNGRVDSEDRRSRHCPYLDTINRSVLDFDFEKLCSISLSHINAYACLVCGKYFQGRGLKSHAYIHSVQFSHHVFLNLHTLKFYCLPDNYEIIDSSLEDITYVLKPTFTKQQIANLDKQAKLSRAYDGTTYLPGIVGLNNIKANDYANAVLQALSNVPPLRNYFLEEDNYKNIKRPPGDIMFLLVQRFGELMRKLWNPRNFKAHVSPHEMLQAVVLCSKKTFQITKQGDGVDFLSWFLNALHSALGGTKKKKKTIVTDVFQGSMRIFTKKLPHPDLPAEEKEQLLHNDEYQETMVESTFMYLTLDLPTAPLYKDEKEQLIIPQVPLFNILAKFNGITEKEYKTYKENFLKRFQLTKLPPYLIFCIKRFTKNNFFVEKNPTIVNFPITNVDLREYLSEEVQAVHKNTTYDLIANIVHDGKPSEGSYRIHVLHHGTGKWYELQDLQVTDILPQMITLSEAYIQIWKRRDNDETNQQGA
Procedure, shortened: as §1

USP4 = target: T4, USP4 (UniProt Q13107)
T4 sequence (whole entry): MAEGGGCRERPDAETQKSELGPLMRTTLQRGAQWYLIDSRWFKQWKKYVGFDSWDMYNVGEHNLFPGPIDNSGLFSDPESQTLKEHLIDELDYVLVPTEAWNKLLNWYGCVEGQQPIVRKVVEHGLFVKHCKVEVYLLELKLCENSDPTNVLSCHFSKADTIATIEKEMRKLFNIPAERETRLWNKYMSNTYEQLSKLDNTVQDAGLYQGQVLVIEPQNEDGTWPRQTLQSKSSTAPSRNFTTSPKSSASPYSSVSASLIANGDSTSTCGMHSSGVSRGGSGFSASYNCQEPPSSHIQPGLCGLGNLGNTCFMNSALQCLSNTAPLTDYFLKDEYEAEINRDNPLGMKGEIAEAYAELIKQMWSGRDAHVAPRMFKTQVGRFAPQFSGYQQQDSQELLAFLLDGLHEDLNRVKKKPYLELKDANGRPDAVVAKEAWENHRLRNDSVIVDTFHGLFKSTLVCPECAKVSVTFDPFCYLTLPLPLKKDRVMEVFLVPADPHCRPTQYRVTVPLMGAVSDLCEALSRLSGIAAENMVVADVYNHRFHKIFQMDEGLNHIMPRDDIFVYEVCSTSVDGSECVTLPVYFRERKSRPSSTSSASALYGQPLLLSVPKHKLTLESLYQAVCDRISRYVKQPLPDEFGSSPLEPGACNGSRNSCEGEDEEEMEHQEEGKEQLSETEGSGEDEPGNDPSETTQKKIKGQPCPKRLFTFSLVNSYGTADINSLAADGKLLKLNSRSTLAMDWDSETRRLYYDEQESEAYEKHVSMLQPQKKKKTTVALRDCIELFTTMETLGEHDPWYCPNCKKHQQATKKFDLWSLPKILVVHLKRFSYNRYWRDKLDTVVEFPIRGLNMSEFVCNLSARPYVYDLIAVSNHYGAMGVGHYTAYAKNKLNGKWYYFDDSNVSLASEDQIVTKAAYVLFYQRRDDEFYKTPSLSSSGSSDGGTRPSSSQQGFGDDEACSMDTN
Procedure, shortened: as §1

Measured: log2 ratio of Biotin-Ahx-Ub-VS probe labelling

Sequence of USP34 (Q70CQ2 whole entry, the tested form may be a part): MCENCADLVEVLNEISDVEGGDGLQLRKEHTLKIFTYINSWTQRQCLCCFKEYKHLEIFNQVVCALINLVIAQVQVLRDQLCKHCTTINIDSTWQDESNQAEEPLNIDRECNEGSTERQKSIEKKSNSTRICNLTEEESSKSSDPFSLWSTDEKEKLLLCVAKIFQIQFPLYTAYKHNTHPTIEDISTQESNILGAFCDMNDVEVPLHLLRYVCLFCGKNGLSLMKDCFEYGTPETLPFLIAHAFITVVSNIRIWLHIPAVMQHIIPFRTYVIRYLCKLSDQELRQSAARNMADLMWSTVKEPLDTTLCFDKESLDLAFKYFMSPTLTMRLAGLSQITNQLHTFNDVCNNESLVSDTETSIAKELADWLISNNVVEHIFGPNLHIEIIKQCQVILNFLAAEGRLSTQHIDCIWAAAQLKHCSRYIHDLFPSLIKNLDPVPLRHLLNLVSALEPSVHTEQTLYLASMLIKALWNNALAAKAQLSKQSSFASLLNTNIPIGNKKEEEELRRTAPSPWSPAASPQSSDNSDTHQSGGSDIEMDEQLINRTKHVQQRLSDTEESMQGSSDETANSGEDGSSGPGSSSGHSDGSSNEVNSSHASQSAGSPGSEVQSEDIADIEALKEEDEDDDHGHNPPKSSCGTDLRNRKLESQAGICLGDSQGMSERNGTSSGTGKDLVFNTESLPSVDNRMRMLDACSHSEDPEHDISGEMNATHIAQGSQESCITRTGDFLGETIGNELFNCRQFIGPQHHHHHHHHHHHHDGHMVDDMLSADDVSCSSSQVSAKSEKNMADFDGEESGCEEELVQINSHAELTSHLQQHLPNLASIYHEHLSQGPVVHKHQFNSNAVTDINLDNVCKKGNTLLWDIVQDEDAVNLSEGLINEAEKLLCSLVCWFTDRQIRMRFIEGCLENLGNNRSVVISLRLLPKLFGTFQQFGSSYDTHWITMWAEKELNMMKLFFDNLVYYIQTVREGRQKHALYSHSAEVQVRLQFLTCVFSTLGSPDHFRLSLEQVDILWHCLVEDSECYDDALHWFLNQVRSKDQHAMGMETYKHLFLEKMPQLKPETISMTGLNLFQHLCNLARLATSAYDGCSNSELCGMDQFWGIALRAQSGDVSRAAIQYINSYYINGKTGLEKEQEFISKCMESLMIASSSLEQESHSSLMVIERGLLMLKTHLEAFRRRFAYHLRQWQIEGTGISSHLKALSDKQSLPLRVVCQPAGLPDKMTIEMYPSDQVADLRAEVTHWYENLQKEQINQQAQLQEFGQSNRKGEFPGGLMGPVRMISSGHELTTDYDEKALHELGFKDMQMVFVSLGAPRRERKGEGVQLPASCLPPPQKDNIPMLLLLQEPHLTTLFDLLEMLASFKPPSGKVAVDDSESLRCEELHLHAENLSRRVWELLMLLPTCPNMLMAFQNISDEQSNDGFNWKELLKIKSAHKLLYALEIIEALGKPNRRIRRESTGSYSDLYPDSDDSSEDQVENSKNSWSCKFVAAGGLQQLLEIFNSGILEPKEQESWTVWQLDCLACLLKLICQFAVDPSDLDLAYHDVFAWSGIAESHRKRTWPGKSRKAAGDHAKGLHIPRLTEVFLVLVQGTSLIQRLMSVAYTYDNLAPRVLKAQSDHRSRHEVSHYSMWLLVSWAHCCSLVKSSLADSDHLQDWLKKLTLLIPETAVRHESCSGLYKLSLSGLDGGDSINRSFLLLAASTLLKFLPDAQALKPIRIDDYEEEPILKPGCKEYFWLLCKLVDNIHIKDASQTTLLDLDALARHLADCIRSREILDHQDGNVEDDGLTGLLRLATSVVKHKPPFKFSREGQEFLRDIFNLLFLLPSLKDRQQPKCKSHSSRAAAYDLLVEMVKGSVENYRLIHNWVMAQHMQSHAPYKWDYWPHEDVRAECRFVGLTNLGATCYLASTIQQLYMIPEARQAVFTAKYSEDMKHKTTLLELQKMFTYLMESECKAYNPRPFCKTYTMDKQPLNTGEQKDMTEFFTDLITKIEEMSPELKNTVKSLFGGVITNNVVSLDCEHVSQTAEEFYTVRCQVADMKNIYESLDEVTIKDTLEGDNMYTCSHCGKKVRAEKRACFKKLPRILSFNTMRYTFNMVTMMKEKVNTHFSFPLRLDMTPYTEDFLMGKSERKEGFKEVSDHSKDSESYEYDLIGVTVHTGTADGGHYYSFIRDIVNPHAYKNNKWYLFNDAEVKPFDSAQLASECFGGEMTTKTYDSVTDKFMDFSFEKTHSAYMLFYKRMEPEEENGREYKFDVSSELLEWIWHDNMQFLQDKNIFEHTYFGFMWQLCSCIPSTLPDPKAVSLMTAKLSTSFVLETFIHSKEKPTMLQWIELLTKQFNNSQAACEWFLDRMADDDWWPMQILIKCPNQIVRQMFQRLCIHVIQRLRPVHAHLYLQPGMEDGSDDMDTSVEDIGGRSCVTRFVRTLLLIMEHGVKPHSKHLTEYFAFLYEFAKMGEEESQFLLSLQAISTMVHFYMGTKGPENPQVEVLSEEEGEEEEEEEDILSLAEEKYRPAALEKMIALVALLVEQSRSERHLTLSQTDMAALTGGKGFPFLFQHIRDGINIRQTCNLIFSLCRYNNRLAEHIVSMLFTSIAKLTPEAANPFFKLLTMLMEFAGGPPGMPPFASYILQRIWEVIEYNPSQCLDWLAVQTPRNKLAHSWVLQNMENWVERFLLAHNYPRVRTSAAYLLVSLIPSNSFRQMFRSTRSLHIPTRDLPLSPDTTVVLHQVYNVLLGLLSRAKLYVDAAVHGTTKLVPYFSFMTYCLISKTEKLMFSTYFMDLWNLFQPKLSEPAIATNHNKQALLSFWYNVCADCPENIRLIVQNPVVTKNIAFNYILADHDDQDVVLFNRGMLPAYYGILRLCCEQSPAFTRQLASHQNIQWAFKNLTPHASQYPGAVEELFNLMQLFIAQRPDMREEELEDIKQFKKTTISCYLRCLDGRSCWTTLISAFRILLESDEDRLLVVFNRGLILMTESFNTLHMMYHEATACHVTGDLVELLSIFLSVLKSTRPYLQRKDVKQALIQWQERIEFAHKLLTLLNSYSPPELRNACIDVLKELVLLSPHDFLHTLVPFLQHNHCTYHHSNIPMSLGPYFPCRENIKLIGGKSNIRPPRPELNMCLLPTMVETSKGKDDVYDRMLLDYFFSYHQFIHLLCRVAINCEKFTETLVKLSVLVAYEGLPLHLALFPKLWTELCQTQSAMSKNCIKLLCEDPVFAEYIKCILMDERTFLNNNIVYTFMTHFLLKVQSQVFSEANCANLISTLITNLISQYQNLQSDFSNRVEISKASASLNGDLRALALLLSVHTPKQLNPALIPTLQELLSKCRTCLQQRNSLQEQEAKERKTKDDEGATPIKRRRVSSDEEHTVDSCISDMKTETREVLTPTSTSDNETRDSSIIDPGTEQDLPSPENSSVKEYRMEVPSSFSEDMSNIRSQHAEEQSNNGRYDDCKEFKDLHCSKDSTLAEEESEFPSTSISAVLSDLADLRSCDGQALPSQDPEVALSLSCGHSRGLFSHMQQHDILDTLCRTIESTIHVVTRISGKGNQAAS

CC(NC(=O)CCl)c1csc(-c2ccccc2)n1.Cl (stereo not given)
inactive: USP34 -0.477 | USP36 -0.276 | USP38 -0.266 | USP39 0.0283 | USP4 -0.166
